Data as given in the supplement of paper PMC10849652.
Of roughly 7,900 targets only a part is listed; those with a hit were picked by preference. About 0.6% of all pairs of compound and target were hits.

Assays:
Assay in all cases: log2 fold change, soluble protein after heating vs DMSO (PISA); higher = thermal stabilisation; K562 cells, 10 uM, 30 min; active = over 0.2 and 3.5 SD of the protein, either way, in both replicates (recomputed)
[1] = compound: CC[C@@H]1C(=O)N(C)c2cnc(Nc3ccc(C(=O)NC4CCN(C)CC4)cc3OC)nc2N1C1CCCC1
In short: (§1)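 K562 cells at 2×10^6 cells/mL were exposed to 10 μM compound for 30 min, then aliquots were heated for 3 min across 48°C-58°C, pooled, and extracted in PBS containing 0.5% NP-40 at 4°C. The supernatant after 21,000xg for 90 min was taken as soluble protein and measured by TMTpro 16plex LC-MS/MS with channel sums equalised. Thermal stability is reported relative to control samples, with values from duplicates. Fold changes are given on a log2 scale.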

volasertib = compound: CC[C@@H]1C(=O)N(C)c2cnc(Nc3ccc(C(=O)N[C@H]4CC[C@H](N5CCN(CC6CC6)CC5)CC4)cc3OC)nc2N1C(C)C [volasertib]
In short: as §1

[2] = compound: CC[C@H](C)N1C=C(C2=C(C=C(C=C21)C3=CN=C(C=C3)N4CCNCC4)C(=O)NCC5=C(C=C(NC5=O)C)C)C
In short: as §1

epoxomicin = compound: CC[C@H](C)[C@@H](C(=O)N[C@@H]([C@@H](C)O)C(=O)N[C@@H](CC(C)C)C(=O)[C@]1(CO1)C)NC(=O)[C@H]([C@@H](C)CC)N(C)C(=O)C [epoxomicin]
In short: as §1

[3] = compound: CCn1c(C(=O)N(C2CC2)C2CC2)cc2c3c(ncn3C)c(Nc3cc(C)n(C)n3)nc21
In short: as §1

[4] = compound: CCn1cc(-c2ccnc3[nH]c(-c4cccc(CN(C)C)c4)cc23)c(-c2ccc(NC(=O)N(C)C)cc2)n1
In short: as §1

[5] = compound: CN(C)CC(=O)Nc1ccc2[nH]c(=O)c3ccccc3c2c1
In short: as §1

rosiglitazone = compound: CN(CCOC1=CC=C(C=C1)C[C@H]2C(=O)NC(=O)S2)C3=CC=CC=N3 (racemic) [rosiglitazone]
In short: as §1

[6] = compound: CN1C2=C(C3=C1C(=O)N(N=C3)CC4=CC(=CC=C4)N)SC(=C2)S(=O)C
In short: as §1

[7] = compound: CN1CCC(CNc2ccc3ncc(-c4cccc(OC(F)(F)F)c4)n3n2)CC1
In short: as §1

Measured: log2 fold change

MFN1 (UniProt Q8IWA4)
active: [7] -0.295
inactive: [1] -0.099 | volasertib -0.136 | [2] -0.056 | epoxomicin 0.079 | [3] 0.015 | [4] -0.024 | [5] -0.025 | rosiglitazone 0.32 | [6] -0.045

MIER1 isoform 12 (UniProt Q8N108)
inactive: [1] -0.032 | volasertib -0.102 | [2] 0.066 | epoxomicin 0.02 | [3] -0.039 | [4] -0.095 | [5] -0.033 | rosiglitazone -0.027 | [6] -0.077 | [7] -0.107

KPNA6 (UniProt O60684)
active: volasertib -0.699
inactive: [1] -0.225 | [2] 0.04 | epoxomicin 0.021 | [3] -0.098 | [4] 0.043 | [5] 0.063 | rosiglitazone 0.062 | [6] 0.227 | [7] -0.184

MAP4 (UniProt E7EVA0)
inactive: [1] 0.079 | volasertib 0.246 | [2] 0.036 | epoxomicin -0.113 | [3] -0.004 | [4] 0.068 | [5] -0.021 | rosiglitazone -0.206 | [6] 0.131 | [7] 0.152

KPNA4 (UniProt O00629)
inactive: [1] -0.008 | volasertib -0.251 | [2] 0.033 | epoxomicin -0.008 | [3] 0.038 | [4] 0.029 | [5] 0 | rosiglitazone 0.01 | [6] -0.066 | [7] -0.052

LRPPRC (UniProt P42704)
inactive: [1] -0.413 | volasertib -0.801 | [2] 0.161 | epoxomicin 0.277 | [3] -0.243 | [4] 0.01 | [5] 0.334 | rosiglitazone 0.214 | [6] 0.177 | [7] -0.323

MFSD1 isoform 6 (UniProt Q9H3U5)
inactive: [1] -0.022 | volasertib 0.053 | [2] -0.01 | epoxomicin 0 | [3] -0.023 | [4] -0.069 | [5] -0.025 | rosiglitazone -0.016 | [7] -0.012

MAP4K2 (UniProt Q12851)
inactive: [1] -0.044 | volasertib -0.093 | [2] 0.298 | rosiglitazone 0.066

ILF3 (UniProt Q12906)
inactive: [1] 0.222 | [2] 0.144 | epoxomicin 0.004 | rosiglitazone -0.082

ITPRID2 (UniProt P28290)
Chain of UniProt P28290 (P28290 whole entry, looked up): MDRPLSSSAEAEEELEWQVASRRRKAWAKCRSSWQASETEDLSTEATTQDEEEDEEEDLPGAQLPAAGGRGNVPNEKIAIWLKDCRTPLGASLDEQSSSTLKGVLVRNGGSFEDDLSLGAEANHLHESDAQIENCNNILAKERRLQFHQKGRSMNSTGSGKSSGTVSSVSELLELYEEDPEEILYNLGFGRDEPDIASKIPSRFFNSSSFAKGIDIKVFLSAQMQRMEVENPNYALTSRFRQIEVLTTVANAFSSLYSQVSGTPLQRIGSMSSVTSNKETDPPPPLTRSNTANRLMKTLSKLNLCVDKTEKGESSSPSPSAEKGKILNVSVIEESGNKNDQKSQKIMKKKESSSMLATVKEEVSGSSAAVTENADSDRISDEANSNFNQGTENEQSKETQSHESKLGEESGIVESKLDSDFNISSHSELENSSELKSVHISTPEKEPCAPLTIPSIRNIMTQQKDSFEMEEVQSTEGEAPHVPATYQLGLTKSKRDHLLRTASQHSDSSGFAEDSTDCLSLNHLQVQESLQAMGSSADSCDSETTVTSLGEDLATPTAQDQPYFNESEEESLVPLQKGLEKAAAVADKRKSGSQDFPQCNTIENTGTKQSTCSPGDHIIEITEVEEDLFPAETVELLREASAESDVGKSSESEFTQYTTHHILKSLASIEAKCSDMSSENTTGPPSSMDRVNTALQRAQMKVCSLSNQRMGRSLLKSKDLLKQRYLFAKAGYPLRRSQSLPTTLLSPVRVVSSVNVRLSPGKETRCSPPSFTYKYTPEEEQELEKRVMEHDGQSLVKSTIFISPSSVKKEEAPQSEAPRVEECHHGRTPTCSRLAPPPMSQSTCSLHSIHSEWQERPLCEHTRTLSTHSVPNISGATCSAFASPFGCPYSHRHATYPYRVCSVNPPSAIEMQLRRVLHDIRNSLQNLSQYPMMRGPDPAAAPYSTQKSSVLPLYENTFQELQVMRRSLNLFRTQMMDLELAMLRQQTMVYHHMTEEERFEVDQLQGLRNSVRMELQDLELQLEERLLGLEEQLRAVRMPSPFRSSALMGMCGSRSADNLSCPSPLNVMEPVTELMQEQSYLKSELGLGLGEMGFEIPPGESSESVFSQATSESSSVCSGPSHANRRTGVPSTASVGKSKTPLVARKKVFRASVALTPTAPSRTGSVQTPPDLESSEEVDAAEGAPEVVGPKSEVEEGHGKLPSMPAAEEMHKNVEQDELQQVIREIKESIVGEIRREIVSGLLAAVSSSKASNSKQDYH
inactive: [1] 0.01 | volasertib -0.373 | epoxomicin -0.109 | [3] 0.078 | [5] -0.106

LPGAT1 (UniProt Q92604)
inactive: [1] -0.206 | [2] 0.063 | epoxomicin 0.015 | [3] -0.128 | [5] 0.051 | rosiglitazone 0.012 | [6] -0.029
active: volasertib -0.401

MAGEA8 (UniProt P43361)
inactive: [1] -0.096 | volasertib -0.386 | [2] -0.075 | [3] -0.063 | [4] 0.252 | [5] -0.003 | rosiglitazone 0.036 | [6] 0.038 | [7] -0.07

MBLAC1 (UniProt A4D2B0)
Chain of UniProt A4D2B0 (A4D2B0 whole entry, looked up): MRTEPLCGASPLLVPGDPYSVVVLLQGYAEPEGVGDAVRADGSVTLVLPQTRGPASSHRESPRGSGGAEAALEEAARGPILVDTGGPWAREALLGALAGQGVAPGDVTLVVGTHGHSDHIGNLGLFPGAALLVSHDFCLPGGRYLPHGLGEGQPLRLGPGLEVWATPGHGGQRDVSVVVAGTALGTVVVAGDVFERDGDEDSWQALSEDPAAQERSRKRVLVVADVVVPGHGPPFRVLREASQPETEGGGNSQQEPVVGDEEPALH
inactive: [1] 0.112 | volasertib 0.148 | [3] 0.063 | [4] -0.01 | [5] 0.105 | rosiglitazone -0.024 | [6] -0.021 | [7] 0.063

MASTL (UniProt Q96GX5)
inactive: [1] -0.02 | [2] 0.045 | epoxomicin 0.113 | [3] -0.048 | [5] -0.143 | rosiglitazone -0.006 | [6] 0.081

MARCHF3 (UniProt Q86UD3)
Chain of UniProt Q86UD3 (Q86UD3 whole entry, looked up): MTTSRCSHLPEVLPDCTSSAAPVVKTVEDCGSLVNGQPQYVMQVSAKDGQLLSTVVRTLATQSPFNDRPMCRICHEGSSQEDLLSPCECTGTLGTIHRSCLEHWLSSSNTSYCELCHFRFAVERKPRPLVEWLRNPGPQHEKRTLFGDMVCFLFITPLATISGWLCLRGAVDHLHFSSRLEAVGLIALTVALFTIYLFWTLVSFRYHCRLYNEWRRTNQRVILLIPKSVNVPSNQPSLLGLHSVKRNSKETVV
inactive: [1] 0.116 | volasertib 0.011 | [2] 0.018 | epoxomicin 0.036 | rosiglitazone 0.093

IP6K1 (UniProt Q92551)
inactive: [1] 0.127 | volasertib -0.176 | epoxomicin 0 | [3] -0.253 | [4] 0.028 | rosiglitazone 0.091 | [6] 0.147 | [7] -0.052

ITM2B (UniProt Q9Y287)
inactive: [1] -0.022 | volasertib 0.182 | [2] -0.112 | epoxomicin 0.028 | [3] 0.001 | [5] -0.036 | rosiglitazone 0.057 | [6] -0.197

MFSD8 (UniProt Q8NHS3)
Chain of UniProt Q8NHS3 (Q8NHS3 whole entry, looked up): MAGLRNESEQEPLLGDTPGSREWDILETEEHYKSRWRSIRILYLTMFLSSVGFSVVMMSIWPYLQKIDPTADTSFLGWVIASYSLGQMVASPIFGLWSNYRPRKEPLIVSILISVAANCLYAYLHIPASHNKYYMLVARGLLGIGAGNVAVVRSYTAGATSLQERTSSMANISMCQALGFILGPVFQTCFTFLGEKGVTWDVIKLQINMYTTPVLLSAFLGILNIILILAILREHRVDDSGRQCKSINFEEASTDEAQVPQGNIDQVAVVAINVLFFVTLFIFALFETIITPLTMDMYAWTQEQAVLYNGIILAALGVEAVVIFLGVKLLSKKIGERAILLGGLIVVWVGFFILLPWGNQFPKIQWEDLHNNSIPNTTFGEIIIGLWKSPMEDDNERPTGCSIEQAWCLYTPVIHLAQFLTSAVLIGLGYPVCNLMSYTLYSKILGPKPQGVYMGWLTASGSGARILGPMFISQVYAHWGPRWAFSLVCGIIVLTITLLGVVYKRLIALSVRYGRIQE
inactive: [1] -0.016 | volasertib 0.032 | epoxomicin -0.021 | [3] 0.001 | [4] -0.012 | [5] -0.061 | rosiglitazone -0.139 | [6] 0.046 | [7] 0.127

LUM (UniProt P51884)
Chain of UniProt P51884 (P51884 whole entry, looked up): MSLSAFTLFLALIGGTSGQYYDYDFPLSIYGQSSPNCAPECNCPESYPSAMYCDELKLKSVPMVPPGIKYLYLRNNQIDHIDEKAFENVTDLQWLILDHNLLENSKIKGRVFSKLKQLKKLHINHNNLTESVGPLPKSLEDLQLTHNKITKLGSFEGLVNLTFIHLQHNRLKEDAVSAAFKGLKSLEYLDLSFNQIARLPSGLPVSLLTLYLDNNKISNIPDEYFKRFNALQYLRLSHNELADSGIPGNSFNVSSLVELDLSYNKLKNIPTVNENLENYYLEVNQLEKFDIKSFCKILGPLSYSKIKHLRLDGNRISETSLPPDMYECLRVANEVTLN
inactive: [1] 0.076 | volasertib 0.225 | [2] -0.269 | epoxomicin -0.145 | [3] 0.2 | [5] -0.167 | [6] 0.054

LENG8 (UniProt Q96PV6)
inactive: [1] -0.029 | [2] -0.009 | epoxomicin 0.101 | [3] 0.005 | [4] 0.073 | [5] 0.065 | rosiglitazone 0.017 | [6] -0.225 | [7] -0.238

MFSD11 (UniProt O43934)
Chain of UniProt O43934 (O43934 whole entry, looked up): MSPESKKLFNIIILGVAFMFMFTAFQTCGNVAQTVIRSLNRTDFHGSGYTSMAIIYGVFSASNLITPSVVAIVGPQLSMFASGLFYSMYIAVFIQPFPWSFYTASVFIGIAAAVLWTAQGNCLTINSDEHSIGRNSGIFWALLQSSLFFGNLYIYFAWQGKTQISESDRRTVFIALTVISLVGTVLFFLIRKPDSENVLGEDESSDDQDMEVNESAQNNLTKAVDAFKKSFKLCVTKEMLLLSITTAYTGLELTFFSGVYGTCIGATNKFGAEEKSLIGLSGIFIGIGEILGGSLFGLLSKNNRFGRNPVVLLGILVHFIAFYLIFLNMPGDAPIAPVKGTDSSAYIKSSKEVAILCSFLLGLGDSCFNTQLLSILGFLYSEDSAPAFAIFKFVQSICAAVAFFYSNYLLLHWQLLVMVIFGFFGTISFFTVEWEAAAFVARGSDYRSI
inactive: [1] -0.244 | volasertib 0.021 | [2] -0.108 | epoxomicin 0.03 | [4] 0.021 | [5] 0.017 | rosiglitazone -0.006 | [6] -0.026
active: [7] -0.345

MED22 (UniProt Q15528)
Chain of UniProt Q15528 (Q15528 whole entry, looked up): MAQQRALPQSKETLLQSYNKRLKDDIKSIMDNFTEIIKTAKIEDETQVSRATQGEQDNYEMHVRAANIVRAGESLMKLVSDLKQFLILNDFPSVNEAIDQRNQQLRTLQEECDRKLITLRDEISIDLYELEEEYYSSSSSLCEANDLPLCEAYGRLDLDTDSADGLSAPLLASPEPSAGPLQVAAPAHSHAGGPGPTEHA
inactive: [1] 0.133 | [2] 0.097 | epoxomicin 0.02 | [3] 0.134 | [5] -0.019 | rosiglitazone 0.076 | [6] -0.043

MARK2 (UniProt E9PC69)
inactive: [1] 0.044 | volasertib -0.469 | [2] 0.086 | epoxomicin 0.023 | [3] -0.137 | [5] -0.028 | rosiglitazone -0.014 | [6] 0.187

MCM10 (UniProt Q7L590)
Chain of UniProt Q7L590 (Q7L590 whole entry, looked up): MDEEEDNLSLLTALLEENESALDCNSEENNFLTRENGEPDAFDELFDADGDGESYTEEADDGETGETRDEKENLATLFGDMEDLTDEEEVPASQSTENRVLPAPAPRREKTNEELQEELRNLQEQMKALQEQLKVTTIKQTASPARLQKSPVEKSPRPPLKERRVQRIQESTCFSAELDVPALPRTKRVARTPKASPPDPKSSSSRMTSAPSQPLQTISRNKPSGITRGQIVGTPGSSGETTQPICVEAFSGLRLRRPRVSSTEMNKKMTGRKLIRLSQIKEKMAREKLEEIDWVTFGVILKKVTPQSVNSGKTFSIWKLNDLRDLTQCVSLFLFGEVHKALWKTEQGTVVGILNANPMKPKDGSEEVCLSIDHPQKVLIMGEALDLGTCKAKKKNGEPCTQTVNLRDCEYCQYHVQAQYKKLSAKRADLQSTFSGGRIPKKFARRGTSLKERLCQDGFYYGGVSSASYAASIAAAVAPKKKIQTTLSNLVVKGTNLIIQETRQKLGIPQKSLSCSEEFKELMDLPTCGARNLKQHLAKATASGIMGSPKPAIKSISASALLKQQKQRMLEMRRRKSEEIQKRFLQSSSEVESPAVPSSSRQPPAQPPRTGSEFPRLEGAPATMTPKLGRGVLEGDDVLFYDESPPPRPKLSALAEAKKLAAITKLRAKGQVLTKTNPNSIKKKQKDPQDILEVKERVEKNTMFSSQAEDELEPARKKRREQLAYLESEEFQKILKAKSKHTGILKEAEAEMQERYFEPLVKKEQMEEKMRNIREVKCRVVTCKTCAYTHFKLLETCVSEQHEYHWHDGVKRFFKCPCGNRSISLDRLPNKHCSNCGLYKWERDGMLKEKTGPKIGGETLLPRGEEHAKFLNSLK
inactive: [1] -0.074 | volasertib 0 | [2] -0.034 | epoxomicin 0.148 | [3] 0.069 | [4] -0.037 | [5] -0.023 | rosiglitazone -0.164 | [7] 0.096

IMMP1L (UniProt Q96LU5)
inactive: [1] -0.012 | volasertib -0.055 | [2] -0.02 | epoxomicin -0.015 | [3] -0.031 | [5] 0.017 | rosiglitazone -0.003 | [6] -0.097

MAPK14 (UniProt Q16539)
inactive: [1] -0.065 | volasertib -0.516 | [2] -0.067 | [3] 0.088 | [4] 0.03 | [5] 0.052 | rosiglitazone 0.067 | [6] -0.231 | [7] -0.03

MCOLN3 (UniProt Q8TDD5)
Chain of UniProt Q8TDD5 (Q8TDD5 whole entry, looked up): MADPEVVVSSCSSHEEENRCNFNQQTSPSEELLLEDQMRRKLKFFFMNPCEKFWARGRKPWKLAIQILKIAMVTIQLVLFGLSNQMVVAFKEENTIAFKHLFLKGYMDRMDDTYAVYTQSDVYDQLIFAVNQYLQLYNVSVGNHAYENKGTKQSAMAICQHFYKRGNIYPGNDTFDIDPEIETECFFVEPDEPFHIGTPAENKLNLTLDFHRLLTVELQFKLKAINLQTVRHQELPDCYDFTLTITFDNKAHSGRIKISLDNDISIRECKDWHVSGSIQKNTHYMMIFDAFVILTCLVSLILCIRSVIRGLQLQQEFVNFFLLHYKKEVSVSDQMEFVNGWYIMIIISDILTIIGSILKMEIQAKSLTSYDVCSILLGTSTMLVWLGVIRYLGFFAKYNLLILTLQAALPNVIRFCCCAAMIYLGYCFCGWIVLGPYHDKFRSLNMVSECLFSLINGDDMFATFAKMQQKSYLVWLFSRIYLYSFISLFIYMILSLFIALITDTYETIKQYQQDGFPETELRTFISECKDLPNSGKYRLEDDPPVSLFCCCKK
inactive: [1] 0.094 | volasertib -0.136 | [2] -0.071 | [3] -0.132 | [4] 0.027 | rosiglitazone 0.128 | [7] -0.084

MAP4 isoform 5 (UniProt P27816)
inactive: [1] -0.001 | volasertib -0.046 | [2] -0.258 | epoxomicin 0.134 | [3] -0.03 | rosiglitazone 0.008

MELK (UniProt Q14680)
active: volasertib -1.41
inactive: [1] -0.429 | [2] 0.334 | epoxomicin 0.077 | [3] -0.009 | [4] -0.114 | rosiglitazone -0.003 | [6] 0.034 | [7] -0.426

KIZ (UniProt Q2M2Z5)
inactive: [1] 0.104 | volasertib 0.262 | [4] -0.202 | [7] -0.399

MED17 (UniProt Q9NVC6)
inactive: [1] -0.011 | volasertib -0.021 | [2] -0.008 | epoxomicin -0.015 | [3] -0.027 | [4] 0.08 | [5] 0.037 | [6] 0.036 | [7] -0.134

KXD1 (UniProt Q9BQD3)
inactive: [1] -0.154 | volasertib -0.035 | epoxomicin -0.077 | [3] -0.033 | [4] 0.041 | [5] 0.062 | rosiglitazone 0.047 | [6] 0.011 | [7] -0.096

LRBA, A0A494BZW2
inactive: [1] -0.04 | volasertib -0.025 | [2] 0.007 | epoxomicin -0.03 | [3] -0.193 | [4] -0.039 | rosiglitazone 0.011 | [6] 0.043 | [7] -0.115

KMT2C isoform 3 (UniProt Q8NEZ4)
active: [1] -0.908 | [7] -0.337
inactive: [2] -0.02 | epoxomicin -0.004 | [3] 0.009 | [4] 0.031 | [5] 0 | rosiglitazone 0.009 | [6] 0.026

LRFN1 (UniProt Q9P244)
inactive: [1] -0.015 | volasertib 0.033 | epoxomicin -0.125 | [3] 0.07 | [5] 0.134 | rosiglitazone 0.006 | [6] 0.069

MED8 isoform 2 (UniProt Q96G25)
Chain of UniProt Q96G25 (Q96G25 whole entry, looked up): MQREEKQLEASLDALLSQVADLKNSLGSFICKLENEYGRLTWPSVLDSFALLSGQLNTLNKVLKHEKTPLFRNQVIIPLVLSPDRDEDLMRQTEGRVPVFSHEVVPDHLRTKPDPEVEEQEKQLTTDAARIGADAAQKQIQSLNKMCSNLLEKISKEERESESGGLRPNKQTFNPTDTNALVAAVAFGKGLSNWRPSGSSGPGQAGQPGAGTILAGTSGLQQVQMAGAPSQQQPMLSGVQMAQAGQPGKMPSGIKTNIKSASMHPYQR
inactive: [1] 0.027 | volasertib 0.1 | [2] 0.046 | epoxomicin -0.051 | [3] 0.009 | [5] -0.075 | rosiglitazone 0.007 | [6] 0.052

METAP1D (UniProt Q6UB28)
inactive: [1] 0.031 | volasertib -0.082 | [2] 0.051 | epoxomicin 0.074 | [3] -0.039 | [5] -0.065 | rosiglitazone 0.013 | [6] 0.052
